In PubChem BioAssay (NCATS):
Where “and” joins values, the source holds several entries; their conditions need not be identical. Equal values may be shown once. Results filed as inconclusive are left out. More than one record can exist for a structure, and the calls need not agree. Calls of active or inactive are those of the source. Calls follow the shape of the dose curve; as a rule, active = well fitted inhibition curve with a large enough effect; inconclusive = small, poorly fitted or top-dose-only effect; inactive = flat fitted curve, though single readings scatter.

Legend:
[1] = tested on: CRL-7250; experiment: Cytotoxic Profiling of Annotated Libraries Using Quantitative High-Throughput Screening (AID 1296008); details: Five cell lines viability, CellTiter-Glo ATP luminescence, 48-72 h; max response: active compounds read low
Outline: (§1)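 Cytotoxicity was measured as CellTiter-Glo ATP luminescence, read after 10 min at room temperature. Compound treatment of the cells lasted 48 or 72 hr at 37 degrees Celsius in a qHTS format.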

[2] = tested on: HEK293; experiment: as above; details: Five cell lines viability, CellTiter-Glo ATP luminescence, 48-72 h; max response: active compounds read low
Outline: as §1

[3] = tested on: HaCat; experiment: as above; details: Five cell lines viability, CellTiter-Glo ATP luminescence, 48-72 h; max response: active compounds read low
Outline: as §1

[4] = tested on: KB-3-1; experiment: as above; details: Five cell lines viability, CellTiter-Glo ATP luminescence, 48-72 h; max response: active compounds read low
Outline: as §1

[5] = tested on: NIH3T3; experiment: as above; details: Five cell lines viability, CellTiter-Glo ATP luminescence, 48-72 h; max response: active compounds read low
Outline: as §1

[6] = tested on: HACAT; experiment: qHTS assay to identify novel small-molecules to repurpose for Merkel cell carcinoma treatment (AID 1296009); details: MCC and control cell lines, CellTiter-Glo viability, 72 h; at 44.8 µM (top of the series) unless noted
Outline: (§2)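 After compound transfer in DMSO, plates were kept 72 hr at 37 degree celsius. Luminescent ATP signal from CellTiter-Glo served as viability measure, normalized against DMSO and no-cell controls.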

[7] = tested on: MCC-13; experiment: as above; details: MCC and control cell lines, CellTiter-Glo viability, 72 h; series mostly up to 46 µM
Outline: as §2

[8] = tested on: MCC-26; experiment: as above; details: MCC and control cell lines, CellTiter-Glo viability, 72 h; series mostly up to 46 µM
Outline: as §2

[9] = tested on: HEK293T; experiment: as above; details: MCC and control cell lines, CellTiter-Glo viability, 72 h; series mostly up to 44.8 µM
Outline: as §2
% is scaled to controls: 0 for no effect and ±100 for the full control effect; potency is read from the fitted curve at half-maximal effect.
Also: nearly all actives have a fitted effect of over 60% in size.

CCCCOc1ccc(C(=O)Nc2ccc(F)cc2F)cc1
inactive: max response [1] -1.1% | outcome [1] | max response [2] 2.49% | outcome [3] | max response [4] 0.701% | max response [5] -3.26% | outcome [5] | outcome [6] | Potency [7] | Potency [8]

COc1ccc(C=Cc2cc(OC)c(OC)c(OC)c2)cc1NC(=O)[C@H](N)CO
inactive: max response [3] 4.22%
active: Potency [1] 0.0332 µM | Potency [2] 3.7 nM | Potency [4] 0.003 µM

CCOC(=O)N1CCN([N+]([O-])=NOc2ccc([N+](=O)[O-])cc2[N+](=O)[O-])CC1
active: Potency [2] 3720 nM | Potency [5] 9.35 µM
inactive: max response [1] -5.72% | max response [3] 3.57% | outcome [4]

COc1cc(C)c(C=CC(C)=CC=CC(C)=CC(=O)O)c(C)c1C
inactive: max response [1] -4.27% | max response [2] -16.6% | outcome [3] | outcome [4] | max response [5] -4.41% | outcome [6] | Potency [7] | Potency [8]

CCCc1nc(C(C)(C)O)c(C(=O)O)n1Cc1ccc(-c2ccccc2-c2nn[nH]n2)cc1
inactive: outcome [1] | outcome [2] | outcome [3] | max response [4] 0.595% | outcome [5] | outcome [6] | Potency [9] | Potency [7] | Potency [8]

N#Cc1c(NC(=O)c2cccc3ccccc23)sc2c1CCCC2
active: Potency [1] 1.32 µM | Potency [2] 372 nM | Potency [4] 0.469 µM | Potency [5] 0.332 µM
inactive: outcome [3] | outcome [6]

CC1(C)CC(O)CC(C)(C)N1[O]
inactive: outcome [1] | outcome [2] | outcome [3] | max response [4] 7.14% | max response [5] -4% | outcome [6] | Potency [9] | Potency [7] | Potency [8]

Cn1cc(C=CC(=O)c2cccc(F)c2)cc1C=CC(=O)NO
inactive: max response [1] -7.49% | outcome [2] | outcome [3] | outcome [4] | outcome [5] | outcome [6] | Potency [9] | Potency [7] | Potency [8]

CCOC(=O)[C@@H](N)Cc1ccc(-c2cc(O[C@H](c3ccc(Cl)cc3-n3ccc(C)n3)C(F)(F)F)nc(N)n2)cc1
inactive: max response [1] -8.01% | max response [2] -5.12% | max response [3] 1.01% | outcome [3] | max response [4] 6.69% | outcome [6] | Potency [7] | Potency [8]

C[C@@H]1C(=O)O[C@H]2CC34[C@H]5C[C@@H](C(C)(C)C)C36[C@H](OC(=O)[C@@H]6O)O[C@@]4(C(=O)O5)[C@]21O (stereo partly drawn)
inactive: outcome [1] | max response [2] 3.06% | outcome [3] | max response [4] 2.09% | outcome [5] | outcome [6] | Potency [7] | Potency [8]

O=C1NC(=O)[C@@H](c2cn3c4c(cccc24)CCC3)[C@H]1c1c[nH]c2ccccc12
active: Potency [1] 13.2 µM | Potency [2] 662 nM | Potency [4] 0.833 µM | Potency [5] 2.09 µM | Potency [7] 3320 nM
inactive: outcome [3] | outcome [6]

O=C(O)CCCCC(CCSCc1ccccc1)SCc1ccccc1 (stereo not drawn)
inactive: max response [1] 0.756% | max response [2] -0.529% | outcome [3] | outcome [4] | max response [5] 2.24% | outcome [6] | Potency [7] | Potency [8]

CC(=O)O[C@H]1C[C@@H]2CC[C@H]3[C@H]4C[C@H]([N+]5(C)CCCCC5)[C@@H](OC(C)=O)[C@@]4(C)CC[C@@H]3[C@@]2(C)C[C@H]1[N+]1(C)CCCCC1
inactive: max response [1] 0.398% | max response [2] 0.173% | outcome [3] | outcome [4] | max response [5] -1.21% | outcome [6] | Potency [7] | Potency [8]

c1cncc(CN2CCC(n3ncc4c(N5CCOCC5)nc(-c5ccc6[nH]ccc6c5)nc43)CC2)c1
active: Potency [1] 4.18 µM and 7.31 µM | Potency [2] 5800 nM | Potency [3] 14.8 µM and 18.4 µM | Potency [4] 10.3 µM | Potency [5] 9.35 µM and 5.17 µM

NC(=O)c1cccc(-c2cccc(OC(=O)NC3CCCCC3)c2)c1
inactive: outcome [1] | max response [2] -9.31% | outcome [3] | max response [4] 6.26% | outcome [5] | outcome [6] | Potency [7] | Potency [8]

Cc1ccc(O)c(C(CCN(C(C)C)C(C)C)c2ccccc2)c1 (stereo not drawn)
inactive: outcome [1] | max response [2] -19.9% | outcome [3] | outcome [4] | outcome [5] | outcome [6] | Potency [7] | Potency [8]

CCCCCCCCCCCCCCCC(=O)OC[C@@H](NC(=O)C(Cl)Cl)[C@H](O)c1ccc([N+](=O)[O-])cc1
inactive: max response [1] -9.61% | max response [2] 2.69% | outcome [3] | outcome [4] | max response [5] 0.666% | outcome [6] | Potency [7] | Potency [8]

CC(=O)C1=C(O)C=C2Oc3c(C(C)=O)c(O)c(C)c(O)c3C2(C)C1=O (stereo not drawn)
inactive: outcome [1] | outcome [2] | outcome [3] | outcome [4] | outcome [5] | outcome [6] | Potency [9] | Potency [7] | Potency [8]

COC(=O)[C@@H]1CC2=CC(=O)CC[C@]2(C)[C@@]23O[C@@H]2C[C@@]2(C)[C@H](CC[C@@]24CCC(=O)O4)[C@@H]13
inactive: max response [1] -3.2% | outcome [2] | outcome [3] | outcome [4] | outcome [5] | outcome [6] | Potency [9] | Potency [7] | Potency [8]

Nc1nc(=O)n([C@H]2CSC(CO)O2)cc1F (stereo partly drawn)
inactive: max response [1] -8.43% | outcome [2] | outcome [3] | max response [4] 9.64% | outcome [5] | outcome [6] | Potency [9] | Potency [7] | Potency [8]

COc1ccc(C[C@@H](C)[C@@H](C)Cc2ccc(OC)c(OC)c2)cc1OC
inactive: max response [3] 3.58%
active: Potency [1] 3.32 µM | Potency [2] 2640 nM | Potency [4] 2.96 µM | Potency [5] 2.35 µM

CN1C(C(=O)Nc2ccccn2)=C(O)c2sc(Cl)cc2S1(=O)=O
inactive: outcome [1] | outcome [2] | outcome [3] | max response [4] 3.99% | max response [5] -1.3% | outcome [6] | Potency [9] | Potency [7] | Potency [8]

C[C@H](O)[C@@H]1C(=O)N2C(C(=O)O)=C(S[C@@H]3CN[C@H](CNS(N)(=O)=O)C3)[C@@H](C)[C@@H]12
inactive: max response [1] 4.32% | max response [2] 0.869% | outcome [3] | outcome [4] | outcome [5] | outcome [6] | Potency [7] | Potency [8]

C[C@H]1C[C@H]2[C@@H]3CCC4=CC(=O)C=C[C@]4(C)[C@@H]3C(=O)C[C@]2(C)[C@@]1(O)C(=O)CO
inactive: max response [1] -3.73% | max response [2] 3.81% | outcome [3] | max response [4] 4.3% | outcome [5] | outcome [6] | Potency [7] | Potency [8]

Nc1ccn(C[C@@H](CO)OCP(=O)(O)O)c(=O)n1
inactive: max response [1] 3.98% | max response [2] -0.164% | outcome [3] | outcome [4] | max response [5] 0.667% | outcome [6] inactive [at 17.4 µM] | Potency [7] | Potency [8]

COc1cc2c(Nc3ccc(Cl)c(Cl)c3F)ncnc2cc1OCC1C[C@@H]2CN(C)C[C@H]2C1
inactive: max response [3] -106%
active: Potency [1] 9.35 µM | Potency [2] 4690 nM | Potency [4] 5.9 µM

CC(C)(N)c1ccc(-c2nc3ccccc3nc2-c2ccccc2)cc1
inactive: max response [1] -8.83% | max response [3] -35.2% and -5.95% | Potency [7] | Potency [8]
active: Potency [1] 0.0743 µM | Potency [4] 1.87 µM | Potency [5] 25.9 µM

O=C(Nc1ccc(Oc2ccnc3[nH]ccc23)c(F)c1)c1cccn(-c2ccc(F)cc2)c1=O
inactive: max response [1] -4.56% | max response [2] 2.79% | max response [3] 2.4% | outcome [3] | outcome [4] | outcome [5] | outcome [6] | Potency [7] | Potency [8]

N#Cc1cc(NC(=O)Nc2nnc(-c3ccncc3)s2)ccc1-c1cn[nH]c1
inactive: max response [1] -3.75% | outcome [2] | outcome [3] | max response [4] 0.642% | max response [5] -2.38% | outcome [6] | Potency [9] | Potency [7] | Potency [8]

Nc1cccc2c1C(=O)N(C1CCC(=O)NC1=O)C2=O (stereo not drawn)
inactive: max response [1] 1.13% | max response [2] -10.8% | outcome [3] | max response [4] -7.31% | max response [5] -1.24% | outcome [6] | Potency [7] | Potency [8]

c1coc(CNc2ncnc3nc[nH]c23)c1
inactive: outcome [1] | outcome [2] | outcome [3] | max response [4] -3.01% | max response [5] 0.142% | outcome [6] | Potency [9] | Potency [7] | Potency [8]

CC(Oc1ccc(O)cc1)(P(=O)(O)O)P(=O)(O)O
inactive: max response [1] 3.19% | outcome [2] | outcome [3] | max response [4] -8.06% | max response [5] -5.52% | outcome [6] | Potency [9] | Potency [7] | Potency [8]

CNC(=O)c1ccc(Nc2cc(Nc3ccccc3S(=O)(=O)C(C)C)c3cc[nH]c3n2)nc1
active: Potency [1] 3.32 µM | Potency [2] 2090 nM | Potency [3] 2.96 µM | Potency [4] 1.32 µM | Potency [5] 2.35 µM

O=C(O)c1ccc(Nc2ncc3c(n2)-c2ccc(Cl)cc2C(c2c(F)cccc2F)=NC3)cc1
inactive: max response [1] 0.615% | outcome [1] | Potency [8]
active: Potency [3] 9.2 µM | Potency [4] 18.7 µM and 5.8 µM

Cc1cc(-c2nnc3n2CCCCC3)c(C)n1-c1ccccc1
inactive: max response [1] -6.3% | max response [2] -6.24% | outcome [3] | max response [4] -0.0627% | max response [5] 1.52% | outcome [6] | Potency [7] | Potency [8]

C[C@H](CCC(=O)O)[C@H]1CC[C@H]2[C@@H]3[C@H](O)C[C@@H]4C[C@H](O)CC[C@]4(C)[C@@H]3CC[C@]12C
inactive: max response [1] 2.36% | max response [2] -7.11% | outcome [3] | max response [4] 1.89% | outcome [5] | outcome [6] | Potency [7] | Potency [8]

COC(=O)C=CC(=O)OC
inactive: max response [1] -5.16% | outcome [2] | outcome [3] | max response [4] 7.81% | max response [5] -0.0603% | outcome [6] | Potency [9] | Potency [7] | Potency [8]
